Bioassay records: PubChem, National Center for Advancing Translational Sciences (NCATS)
G9a block = G9a (human) methyltransferase inhibition; Q96KQ7; G9a H3K9 monomethylation, AlphaScreen, 2 h; Potency, µM (series often up to 102 µM), for the others: at the highest dose activity, negative = inhibition, usual class: inhibitors; 350,000 compounds, 8.8% hits; AID 504332; further: on the % scale 0 is the no-effect control and ±100 the full control effect; nearly all actives have a fitted effect of over 75% in size
Target sequence (Q96KQ7 913-1193 limits assumed): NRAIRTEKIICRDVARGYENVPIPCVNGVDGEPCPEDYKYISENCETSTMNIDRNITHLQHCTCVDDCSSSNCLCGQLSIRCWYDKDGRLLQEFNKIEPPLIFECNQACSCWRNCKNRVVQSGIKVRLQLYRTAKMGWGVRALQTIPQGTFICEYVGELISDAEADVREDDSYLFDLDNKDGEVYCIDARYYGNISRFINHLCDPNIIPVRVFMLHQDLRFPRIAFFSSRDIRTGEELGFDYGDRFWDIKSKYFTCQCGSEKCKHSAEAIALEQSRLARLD
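Using a bead-based AlphaScreen, monomethylated H3K9 product from 2 h room-temperature reactions (G9a 20 nM, peptide 500 nM, SAM 20 uM) was detected with 0.5 ug/mL rabbit anti-H3K9me1 antibody.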
PLK1 PBD inh = blocks phosphopeptide binding to human PLK1 polo-box domain; P53350; Plk1 PBD binding of FITC phosphopeptide, fluorescence polarization; Potency, µM, for inactives: max response, negative = inhibition, usual class: inhibitors; 360,000 compounds, 2.8% hits; further: series mostly up to about 57 µM; on the % scale 0 is the no-effect control and ±100 the full control effect; nearly all actives have a fitted effect of over 65% in size
BAZ2B inh = BAZ2B (human) inhibition; Potency, µM (top dose mostly 114 µM), inactives show top-dose activity change, negative = inhibition, usual class: inhibitors; 360,000 compounds, 4.4% hits; AlphaScreen BAZ2B-H3K14Ac peptide displacement; Q9UIF8; further: on the % scale 0 is the no-effect control and ±100 the full control effect; nearly all actives have a fitted effect of over 60% in size
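BAZ2B (50 nM) with biotin-H3(5-23)K14Ac peptide (50 nM) in PBS pH 7.4, 0.01% Tween-20, preformed 30 min, then compound 30 min at room temperature; top concentration 110uM. AlphaScreen streptavidin donor/nickel chelate acceptor beads (10 ug/mL final), 20 min dark, signal read.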
Sfp inh = blocks B. subtilis Sfp PPTase activity; Q9F4F7; Potency, µM, inactives show largest response in the series, negative = inhibition, usual class: inhibitors; AID 1490; Biochemical Sfp PPTase activity, qHTS; 310,000 compounds, 3.5% hits;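 further: the enzyme is Sfp with the accession as filed and its product quenches rhodamine fluorescence; 0% = enzyme reaction without inhibitor and -100% = no enzyme wells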
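Buffer: 50 mM Hepes-Na pH 7.6, 10 mM MgCl2, 0.01% Nonidet P-40, 0.01% BSA. Enzyme 15 nM, pre-exposed to compound 15 min; substrates then added and fluorescence change tracked over 30 min.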
HP1b binding inh = blocks HP1-beta chromodomain binding to methylated histone tails; AlphaScreen HP1-beta / biotin-H3K9me3 peptide binding; 390,000 compounds, 0.56% hits; Potency, µM (highest dose often 114 µM), inactives show at the top dose activity change, negative = inhibition, actives largely listed as inhibitors; AID 540317; further: nearly all actives have a fitted effect of over 70% in size
Target sequence (P83916 whole entry, looked up): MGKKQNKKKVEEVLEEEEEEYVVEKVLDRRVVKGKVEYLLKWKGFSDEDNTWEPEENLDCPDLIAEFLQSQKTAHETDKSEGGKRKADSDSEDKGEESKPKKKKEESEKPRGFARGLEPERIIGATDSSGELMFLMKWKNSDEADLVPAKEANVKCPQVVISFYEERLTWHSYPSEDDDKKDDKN
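AlphaScreen: HP1-beta (50 nM) preformed 30 min with biotin-H3(1-18)K9me3 peptide (50 nM) in PBS pH 7.4, 0.01% Tween-20. Compound added for 30 min at RT, then streptavidin donor/nickel chelate acceptor beads (10 ug/mL) for 30 min.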
JMJD2A Tudor inh = JMJD2A Tudor domain (human) inhibition; O75164; AlphaScreen JMJD2A-Tudor / H3K4me3 peptide binding; Potency, µM (series often up to 114 µM), without a hit: at the top dose activity change, negative = inhibition, hits mostly inhibitors; 390,000 compounds, 4.4% hits; further: on the % scale 0 is the no-effect control and ±100 the full control effect; nearly all actives have a fitted effect of over 50% in size
Active calls of the source: *; [ ] = another dose, or the depositor's remark. Hits are enriched below; roughly 12% of the tested compounds scored in any of these assays. The call rests on the fitted dose curve; in most records, active means well fitted curve in the direction sought with a large enough effect; inconclusive means small, poorly fitted or top-dose-only effect, or another doubt; inactive means no such curve, though single readings can be large; an effect the other way counts as inactive or inconclusive. Potency means the concentration at half of the fitted maximal effect.

How did CCOc1cccc2sc(N(CCN(C)C)C(=O)CCS(=O)(=O)c3ccccc3)nc12 do in these assays?
PLK1 PBD inh: -1%; HP1b binding inh: 31%; JMJD2A Tudor inh: -28%

Results for O=[N+]([O-])c1cc([N+](=O)[O-])c(Oc2cccc3ccccc23)cc1NN1CCCCC1 ?
PLK1 PBD inh: -3%; HP1b binding inh: -16%; JMJD2A Tudor inh: inconclusive

Results for c1ccc(OCc2nc3ccccc3s2)cc1 ?
G9a block: 58%[59 µM]; PLK1 PBD inh: -7%; BAZ2B inh: 58%; Sfp inh: 9%; HP1b binding inh: 93%; JMJD2A Tudor inh: 64%

Results for CCOc1ccccc1OCCCC(=O)N(CC)CC(=O)Nc1ccc(NC(C)=O)cc1 ?
G9a block: 50µM*; PLK1 PBD inh: 1%; BAZ2B inh: 9%; HP1b binding inh: 13%; JMJD2A Tudor inh: -10%

Results for CN(C)S(=O)(=O)c1cccc(C(=O)OCC(=O)Nc2ccccc2OC(F)F)c1 ?
G9a block: 10%; PLK1 PBD inh: 27µM*; BAZ2B inh: 6%; Sfp inh: 12%; HP1b binding inh: inconclusive; JMJD2A Tudor inh: 79µM*

How did CC(=O)c1cccc(NC(=O)Nc2nnc(N3CCCC3)s2)c1 do in these assays?
G9a block: -23%[59 µM]; BAZ2B inh: -15%; HP1b binding inh: 25%; JMJD2A Tudor inh: -5%

Results for COc1ccc(/C(O)=C2/C(=O)C(=O)N(c3ccccn3)C2c2cccc(Cl)c2)cc1 (stereo not given) ?
G9a block: 79µM*; PLK1 PBD inh: -13%; BAZ2B inh: -20%; Sfp inh: 27%; HP1b binding inh: 12%; JMJD2A Tudor inh: -31%

Results for COc1ccc(N2CCN(C(CNC(=O)c3ccc(C)cc3)c3ccc4c(c3)OCO4)CC2)cc1 (stereo not given) ?
G9a block: 8.9µM*; BAZ2B inh: 20µM*; HP1b binding inh: -18%[57 µM]; JMJD2A Tudor inh: 28µM*

Results for Nc1cccc(-c2csc(-n3ncc(C(=O)O)c3C(F)(F)F)n2)c1 ?
G9a block: inconclusive; PLK1 PBD inh: -6%; BAZ2B inh: -14%; Sfp inh: 10%; HP1b binding inh: 30%; JMJD2A Tudor inh: -16%

What do the screens show for `c1ccc(-c2nc(NCc3cccnc3)c3oc4ccccc4c3n2)cc1`?
G9a block: inconclusive; PLK1 PBD inh: -22%; BAZ2B inh: 50µM*; Sfp inh: -17%; HP1b binding inh: 48%; JMJD2A Tudor inh: inconclusive

What do the screens show for `CCCC(=O)Nc1nnc(S(=O)(=O)N(CC)c2ccccc2)s1`?
G9a block: -7%; PLK1 PBD inh: 1%; BAZ2B inh: -9%; Sfp inh: 7%; HP1b binding inh: 34%; JMJD2A Tudor inh: 7%

Results for COc1ccc(-c2cc(=O)c3c(OC)c(OC)c(OC)cc3o2)cc1OC ?
Sfp inh: 2%

How did CCCc1cc(C(=O)Nc2sc(C(C)=O)c(C)c2C(=O)OCC)no1 do in these assays?
G9a block: inconclusive; PLK1 PBD inh: inconclusive; BAZ2B inh: -3%; Sfp inh: -21%; HP1b binding inh: 6%; JMJD2A Tudor inh: 0%

How did CCCOc1ccc2nc(C)c(CCC)c(SC(=N)N)c2c1 do in these assays?
G9a block: 40µM*; PLK1 PBD inh: 0%; BAZ2B inh: inconclusive; Sfp inh: inconclusive; HP1b binding inh: 29%; JMJD2A Tudor inh: inconclusive

Results for CN1CCc2cc(Cl)c(O)cc2C(c2ccccc2)C1 (stereo not given) ?
G9a block: 29%[12.7 µM]

What do the screens show for `CN1CCN(c2ncc3c(n2)CCN(Cc2ccc(Br)s2)C3)CC1`?
G9a block: -6%[12.7 µM]; BAZ2B inh: -28%; HP1b binding inh: 11%; JMJD2A Tudor inh: 79µM*

How did C=CCn1c(SCC(=O)NCCCC)nc2scc(-c3ccco3)c2c1=O do in these assays?
G9a block: -22%[59 µM]; PLK1 PBD inh: inconclusive; BAZ2B inh: inconclusive; Sfp inh: 20µM*; HP1b binding inh: inconclusive; JMJD2A Tudor inh: 56µM*

How did O=C1C2=C(CCCC2)C(=O)N1c1cccc(OCCBr)c1 do in these assays?
G9a block: 40µM*; PLK1 PBD inh: -5%; BAZ2B inh: -6%; Sfp inh: 17%; HP1b binding inh: 45%; JMJD2A Tudor inh: 6%[57.1 µM]

What do the screens show for `O=C(NNC(=S)NCc1ccccc1)c1cccnc1`?
G9a block: 29%; PLK1 PBD inh: 1%; BAZ2B inh: 10%; Sfp inh: 12%; HP1b binding inh: 43%; JMJD2A Tudor inh: -24%

Results for Cc1c(Cl)cccc1NC(=O)C1COc2ccccc2O1 (stereo not given) ?
G9a block: 17%; PLK1 PBD inh: -2%; BAZ2B inh: 2%; Sfp inh: 19%; HP1b binding inh: 41%; JMJD2A Tudor inh: 5%

How did Cc1cccc(C)c1NC(=O)CN(C)C(=O)CC1CC2CCC1C2 (stereo not given) do in these assays?
G9a block: -12%[59 µM]; PLK1 PBD inh: 3%; BAZ2B inh: 10%; HP1b binding inh: 14%; JMJD2A Tudor inh: -8%

What do the screens show for `CSc1ccccc1NC(=O)CN(C)C(C)C(=O)NCc1ccc2c(c1)OCO2` (stereo not given)?
PLK1 PBD inh: -9%; HP1b binding inh: inconclusive; JMJD2A Tudor inh: 5µM*

What do the screens show for `COc1ccc(C(=O)NC(=S)N2CCNC(=O)C2)cc1Br`?
PLK1 PBD inh: inconclusive; BAZ2B inh: inconclusive; Sfp inh: -3%; HP1b binding inh: -16%; JMJD2A Tudor inh: 35µM*

What do the screens show for `O=C(c1ccc2c(=O)n(Cc3ccco3)c(=S)[nH]c2c1)N1CCN(Cc2ccccc2)CC1`?
G9a block: -4%[59 µM]; PLK1 PBD inh: -5%; BAZ2B inh: 1%; Sfp inh: 9%; HP1b binding inh: 6%; JMJD2A Tudor inh: -26%

How did CC(C)(C)C(=O)[C@H]1[C@H](c2ccccc2)[C@@]2(N=C(c3ccccc3)OC2=O)C2c3ccccc3C=NN21 (stereo not given in full) do in these assays?
G9a block: 79µM*; PLK1 PBD inh: -3%; BAZ2B inh: -3%[57.1 µM]; Sfp inh: 3%; HP1b binding inh: -5%; JMJD2A Tudor inh: inconclusive

How did O=C(CN1C(=O)COc2ccc(S(=O)(=O)N3CCCCCC3)cc21)N1CCN(c2ccc(F)cc2)CC1 do in these assays?
G9a block: -3%[59 µM]; BAZ2B inh: -28%; HP1b binding inh: 13%; JMJD2A Tudor inh: -29%
